p53ts 32C kill – p53ts cell cytotoxicity, permissive temperature. 130,000 tested, 0.93% active. AID 924. Potency, µM (doses to about 46.1 µM), without a hit: at the highest dose activity change, negative = cytotoxicity, actives largely listed as cytotoxic. H1299-p53A138V at 32C, ATP luminescence viability, 24 h;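 further: 0% = DMSO and -100% = full killing by reference compound; nearly all actives have a fitted effect of over 55% in size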
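Cells: H1299 p53ts (A138V), 600/well, pre-incubated 16–30 h at 37C. Cpd up to 46 uM, 24 h, 32C. Readout: ATPlite luminescence, 20 min RT. Normalization: DMSO vs tamoxifen 100 uM. AC50 by Hill equation.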
Imprint erasure – inducers of genomic imprint erasure in mouse ES cells; mouse ES Peg3-LacZ reporter, beta-gal luminescence, 40 h; Potency, µM (doses to about 60.7 µM), inactives show at the highest dose activity change, positive = activation, hits mostly activators; 110,000 tested, 0.02% active; AID 1948
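Gelatin-coated wells received 300 freshly trypsinized female ES cells with a Peg3LacZ-Neo reporter on the maternal allele, then incubated 40 hours at 37C. BetaGlo was added for 5 minutes at room temperature before a single luminescence read.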
p53ts 39C tox – cytotoxicity in p53ts cells at nonpermissive temperature; H1299-p53A138V viability at 39C, ATP luminescence, 24 h; Potency, µM (doses to about 46.1 µM), without a hit: at the top dose activity change, negative = cell killing, most hits filed as cytotoxic; 130,000 tested, 1.5% active; AID 902; further: on the % scale 0 is the no-effect control and ±100 the full control effect; nearly all actives have a fitted effect of over 55% in size
Numbers without * were called inactive; [ ] = dose if it differs, or a comment. The list is not random: actives were taken first. Their share in the collection is about 1.6%. The call rests on the fitted dose curve; in most records, active means well fitted curve in the direction sought with a large enough effect; inconclusive means small, poorly fitted or top-dose-only effect, or another doubt; inactive means no such curve, though single readings can be large; an effect the other way counts as inactive or inconclusive. Potency means the concentration at half of the fitted maximal effect.

How did O=C(Cn1c(=O)n(-c2ccccc2)c(=O)c2c3c(sc21)CCCC3)Nc1ccccc1 do in these assays?
p53ts 32C kill: inconclusive; Imprint erasure: 6%[10.9 µM]; p53ts 39C tox: 13µM*

Results for c1ccc(-c2cccc(N3CCCC4(CCNCC4)C3)c2)cc1 ?
p53ts 32C kill: -19%; p53ts 39C tox: 13µM*

How did COc1ccccc1OCCCn1c(C2CC(=O)N(c3ccccc3Cl)C2)nc2ccccc21 (centres undefined) do in these assays?
p53ts 32C kill: -17%; Imprint erasure: -12%[10.9 µM]; p53ts 39C tox: -21%

What do the screens show for `Cn1cc(C(=O)NCc2ccccc2)c(=O)c2cc(S(=O)(=O)N3CCCCCC3)ccc21`?
p53ts 32C kill: 2%; Imprint erasure: 13%[10.9 µM]; p53ts 39C tox: -6%

What do the screens show for `Cc1cccc(C(=O)N2CCNC(=O)C2CC(=O)Nc2ccc(F)cc2)c1` (centres undefined)?
p53ts 32C kill: 3%; Imprint erasure: 11%[10.9 µM]; p53ts 39C tox: 2%

How did Cc1ccc(-n2[nH]c(C)c(C=Nc3ccc(C)cn3)c2=O)cc1 do in these assays?
p53ts 32C kill: 13µM*; Imprint erasure: -47%; p53ts 39C tox: 13µM*

How did CC(=O)NC1=C(NC2CCS(=O)(=O)C2)C(=O)c2ccccc2C1=O (centres undefined) do in these assays?
p53ts 32C kill: 16µM*; p53ts 39C tox: inconclusive

What do the screens show for `Cc1ccn2c(=O)cc(CSc3nnc(NC(=O)c4ccccc4Cl)s3)nc2c1`?
p53ts 32C kill: -3%; Imprint erasure: -13%[10.9 µM]; p53ts 39C tox: -7%

What do the screens show for `c1ccc(-c2noc(-c3ccc4c(c3)OCO4)n2)nc1`?
p53ts 32C kill: 0.63µM*; Imprint erasure: -92%; p53ts 39C tox: 1µM*

Results for Cc1ccc(CNC(=O)c2ccc3c(c2)nc2n3CCOC2)cc1 ?
p53ts 32C kill: 10%; Imprint erasure: -10%[10.9 µM]; p53ts 39C tox: 6%

What do the screens show for `COC(=O)c1sccc1S(=O)(=O)N(CC(=O)NCc1ccccc1)c1ccc(C)c(C)c1`?
p53ts 32C kill: 3%; Imprint erasure: -8%[10.9 µM]; p53ts 39C tox: -9%

What do the screens show for `COc1cccc(-c2nnc(NC(=O)c3ccc(S(=O)(=O)N4CC(C)OC(C)C4)cc3)o2)c1` (centres undefined)?
p53ts 32C kill: -10%; Imprint erasure: -43%; p53ts 39C tox: 13µM*

What do the screens show for `COc1ccc2c(c1)c1c(c(=O)n(Cc3ccccc3)c(=O)n1Cc1ccccc1)n2C`?
p53ts 32C kill: 4%; Imprint erasure: -9%[10.9 µM]; p53ts 39C tox: 4%

How did COC(=O)c1ccccc1NC(=O)c1nc(S(=O)(=O)Cc2cccc(C)c2)ncc1Cl do in these assays?
p53ts 32C kill: -13%; Imprint erasure: -39%[10.9 µM]; p53ts 39C tox: -14%

Results for O=C(O)c1cc(-c2ccc(C(F)(F)F)cc2)nc2n[nH]c(-c3ccccc3)c12 ?
p53ts 32C kill: inconclusive; Imprint erasure: -8%[10.9 µM]; p53ts 39C tox: 10µM*

How did O=C(/C=C/c1ccc(O)cc1)c1cccs1 do in these assays?
p53ts 32C kill: 32µM*; Imprint erasure: -92%; p53ts 39C tox: inconclusive

How did COc1ccc(NC(=O)c2ccco2)cc1NC(=O)COc1ccc(Cl)c(C)c1 do in these assays?
p53ts 32C kill: inconclusive; Imprint erasure: -6%[10.9 µM]; p53ts 39C tox: 10µM*

Results for CCOc1ccc(CNC(=O)C2CCN(c3nnc(-n4c(C)ccc4C)s3)CC2)cc1 ?
p53ts 32C kill: -3%; Imprint erasure: -11%[10.9 µM]; p53ts 39C tox: -17%

How did COc1ccc(OC)c(CCNC(=O)c2cnn(-c3ccccc3Cl)c2C2CCN(C(=O)OC(C)(C)C)CC2)c1 do in these assays?
p53ts 32C kill: 7%; Imprint erasure: -5%[10.9 µM]; p53ts 39C tox: 8%

What do the screens show for `O=C(Nc1c(C(=O)Nc2cccc(F)c2)oc2ccccc12)c1ccc2c(c1)OCO2`?
p53ts 32C kill: -19%; Imprint erasure: -3%; p53ts 39C tox: -14%

Results for Cc1ccc(C(=O)Nc2onc3c2CCCC3)cc1 ?
p53ts 32C kill: 4µM*; Imprint erasure: -15%[10.9 µM]; p53ts 39C tox: 6.3µM*

Results for Cc1nn2cc(-c3ccc(-c4ccccc4)cc3)nc2s1 ?
p53ts 32C kill: -26%; Imprint erasure: -22%; p53ts 39C tox: -22%

Results for CCC1=C(OC(=O)N(CC)CC)N2C(=O)OC(=NCCOC)[C@]2(C)[C@H]2C1=CC[C@H]1C(=O)NC(=O)[C@H]12 ?
p53ts 32C kill: 11%; Imprint erasure: -7%; p53ts 39C tox: 12%

What do the screens show for `COc1ccc(CNC(=O)Cc2ccc(NC(=O)N3CCCCc4ccccc43)cc2)cc1`?
p53ts 32C kill: 10%; Imprint erasure: -7%[10.9 µM]; p53ts 39C tox: -16%

How did COc1cccc(/C=C(\C#N)c2nc3ccc(C)cc3[nH]2)c1 do in these assays?
p53ts 32C kill: -26%; Imprint erasure: -11%[10.9 µM]; p53ts 39C tox: -17%

What do the screens show for `Cn1c(C(=O)NCc2ccccc2Cl)cc2sc(Cl)cc21`?
p53ts 32C kill: -28%; Imprint erasure: -6%[10.9 µM]; p53ts 39C tox: inconclusive

Results for Cc1oc2ccc(O)c(CN(C)Cc3ccccc3)c2c1C(=O)Nc1ccccc1 ?
p53ts 32C kill: inconclusive; Imprint erasure: -9%[10.9 µM]; p53ts 39C tox: inconclusive

Results for Cn1c(=O)c2cc(C(=O)NC3CCCCCC3)sc2c2ccccc21 ?
p53ts 32C kill: inconclusive; Imprint erasure: -10%[10.9 µM]; p53ts 39C tox: 7.9µM*

How did Cc1ccc(CN2CCN(C3CCNCC3)C(=O)C2=O)cc1 do in these assays?
p53ts 32C kill: -5%; Imprint erasure: -14%[10.9 µM]; p53ts 39C tox: 42%

What do the screens show for `Cc1cc(NC(=O)c2cccnc2)cc(-c2nc3cc(Cl)ccc3o2)c1O`?
p53ts 32C kill: 5%; Imprint erasure: inconclusive; p53ts 39C tox: 52%

How did O=C(Nc1ccc2c(c1)OCO2)c1cccs1 do in these assays?
p53ts 32C kill: inconclusive; Imprint erasure: -78%; p53ts 39C tox: inconclusive

How did CCOC(=O)c1c(-c2ccccc2)oc2ccc(NS(=O)(=O)c3ccc(OC)cc3)cc12 do in these assays?
p53ts 32C kill: 20%; Imprint erasure: -21%[10.9 µM]; p53ts 39C tox: -16%

What do the screens show for `Cc1ccc(C(=O)/C=C2\NCCNC2=O)cc1`?
p53ts 32C kill: 13µM*; p53ts 39C tox: inconclusive

Results for Cc1cccc(N2CCN(C(=O)Cn3c(=O)c4cccn4c4ccc(F)cc43)CC2)c1C ?
p53ts 32C kill: -1%; Imprint erasure: -20%[10.9 µM]; p53ts 39C tox: -26%

What do the screens show for `COc1cc(OC)c(NC(=O)CC(c2cccs2)N2Cc3ccccc3C2=O)cc1Cl` (centres undefined)?
p53ts 32C kill: 13%; Imprint erasure: 9%[10.9 µM]; p53ts 39C tox: -7%

What do the screens show for `CCCCCCCC/C=C\CCCCCCCC(=O)N[C@@H](CO)Cc1ccc(O)cc1`?
p53ts 32C kill: inconclusive; Imprint erasure: -32%; p53ts 39C tox: 32µM*

How did O=C(O)c1ccc(COc2ccc(CO)cc2Cl)cc1 do in these assays?
p53ts 32C kill: -26%; Imprint erasure: -84%; p53ts 39C tox: -19%

High-throughput results: PubChem, National Center for Advancing Translational Sciences (NCATS)
